Measured values taken from PubChem BioAssay.
Calls of active or inactive are those of the source.

Columns and labels:
[1] = test system: Human papillomavirus type 1a protein E7 (residues 44-93); test: HPV1a E7 fragment binders on microarrays, primary screen, biochemical, small-molecule microarray, residues 44-93, 635 nm fluorescence (AID 1108); settings: small-molecule microarray binding, fluorescence 635 nm; higher = more signal;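 further: E7 fragment applied at 1 µg/mL in TBST for 1 h at 4 C; score combines spot fluorescence with its signal to noise ratio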
[2] = modulators of HCV replicon luciferase signal, primary screen, HCV replication inhibitor project, Huh7 cells, luciferase reporter (AID 1109); settings: 48 h, higher = more signal;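 further: huh7 hepatoma cells harbouring a luciferase neomycin HCV replicon reporter; luciferase luminescence as measure of HCV replicon replication; test concentration not given here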
[3] = biological target: Left-right determination factor 2 (Homo sapiens) (UniProt O00292); test: LEFTY2 binders on small-molecule microarrays, primary screen, biochemical, small-molecule microarray, 635 nm fluorescence scan (AID 1110); settings: LEFTY2 binding, higher = more signal
Chain of Left-right determination factor 2 (Homo sapiens) (O00292 whole entry, looked up): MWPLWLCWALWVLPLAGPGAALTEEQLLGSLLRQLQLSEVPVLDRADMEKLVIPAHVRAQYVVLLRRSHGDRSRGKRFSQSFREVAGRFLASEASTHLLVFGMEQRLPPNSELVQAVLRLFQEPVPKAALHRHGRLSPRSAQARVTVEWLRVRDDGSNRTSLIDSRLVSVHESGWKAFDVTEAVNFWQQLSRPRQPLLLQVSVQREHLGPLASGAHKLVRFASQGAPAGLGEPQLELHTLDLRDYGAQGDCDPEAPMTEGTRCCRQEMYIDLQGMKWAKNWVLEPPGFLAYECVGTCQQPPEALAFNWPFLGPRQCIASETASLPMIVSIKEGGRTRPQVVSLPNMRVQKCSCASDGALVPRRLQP

[4] = biological target: Calmodulin-1 (Homo sapiens) (UniProt P0DP23); test: CALM1 binders on microarrays, EGTA buffer, profiling panel, biochemical, small-molecule microarray, Cy5-labelled CALM1 (AID 1111); settings: Cy5-CALM1 binding fluorescence, higher = more signal;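 further: labelled calmodulin applied in Tris saline Tween buffer holding calcium plus EGTA and DTT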
[5] = biological target: Calmodulin-1 (Homo sapiens) (UniProt P0DP23); test: calcium-bound CALM1 binders on microarrays, profiling panel, artefact control for SMM control-protein annotation, biochemical, small-molecule microarray, Cy5-labelled CALM1, plus calcium (AID 1112); settings: Cy5-CALM1 binding fluorescence, higher = more signal;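 further: score merges spot fluorescence with signal to noise from triplicate slides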
[6] = small-molecule microarray binders of probe aWnt5a, primary screen, biochemical, biotinylated probe, 635/667 nm fluorescence (AID 1113); settings: higher = more signal;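 further: score merges 667 nm fluorescence intensity with signal-to-noise per printed feature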
[7] = small-molecule microarray binders of probe aShh, primary screen, biochemical, biotinylated probe, 635/667 nm fluorescence (AID 1114); settings: higher = more signal;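 further: probe is biotin-labelled aShh protein from a stem cell growth factor screen; measures binding of labelled protein to compounds printed on the slide; score merges feature fluorescence at 667 nm with signal-to-noise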
[8] = small-molecule microarray binders of probe aNog, primary screen, biochemical, biotinylated probe, 635/667 nm fluorescence (AID 1115); settings: higher = more signal;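 further: probe is biotinylated aNog protein used at 0.15 µg/mL for 1 h at 4 C; z-score combines 667 nm fluorescence of each spot with its signal to noise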
[9] = biological target: Torsin-1A-interacting protein 1 (Homo sapiens) (UniProt Q5JTV8); test: LAP1 binders from COS7 cell lysate, primary screen, small-molecule microarray, 635/667 nm fluorescence (AID 1116); settings: COS7-hLAP1 lysate binding, 635 nm fluorescence, higher = more signal
Chain of Torsin-1A-interacting protein 1 (Homo sapiens) (Q5JTV8 whole entry, looked up): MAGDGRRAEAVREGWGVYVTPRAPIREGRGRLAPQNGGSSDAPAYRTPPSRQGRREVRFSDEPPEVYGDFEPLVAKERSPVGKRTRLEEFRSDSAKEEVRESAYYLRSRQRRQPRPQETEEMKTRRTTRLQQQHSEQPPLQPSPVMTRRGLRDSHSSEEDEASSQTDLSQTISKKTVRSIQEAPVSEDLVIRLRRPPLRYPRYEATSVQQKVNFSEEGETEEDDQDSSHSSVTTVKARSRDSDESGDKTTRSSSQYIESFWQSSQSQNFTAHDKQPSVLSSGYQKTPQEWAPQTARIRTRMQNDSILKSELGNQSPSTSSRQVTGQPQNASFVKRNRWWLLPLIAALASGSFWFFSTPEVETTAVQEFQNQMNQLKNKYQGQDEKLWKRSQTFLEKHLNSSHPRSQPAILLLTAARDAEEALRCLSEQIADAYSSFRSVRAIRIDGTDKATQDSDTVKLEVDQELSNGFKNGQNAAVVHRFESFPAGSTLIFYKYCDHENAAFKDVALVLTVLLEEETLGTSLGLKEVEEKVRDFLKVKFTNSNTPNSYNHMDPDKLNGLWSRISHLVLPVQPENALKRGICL

[10] = biological target: Alpha-bungarotoxin (Bungarus multicinctus) (UniProt P60615); test: alpha-bungarotoxin binders on microarray, profiling panel, artefact control for SMM control protein annotation, biochemical, small-molecule microarray, Alexa647 label, 635/667 nm fluorescence (AID 1117); settings: alpha-BTX-A647 binding fluorescence, higher = more signal
Chain of Alpha-bungarotoxin (Bungarus multicinctus) (P60615 whole entry, looked up): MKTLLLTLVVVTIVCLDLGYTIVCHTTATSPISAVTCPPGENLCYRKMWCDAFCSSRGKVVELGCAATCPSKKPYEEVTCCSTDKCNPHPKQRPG

Albumin (Bos taurus) = Albumin (Bos taurus) (UniProt P02769); test: bovine serum albumin binders on microarray, profiling panel, artefact control for SMM control protein annotation, biochemical, small-molecule microarray, Alexa647 label, 635/667 nm fluorescence (AID 1118); settings: BSA-A647 binding, fluorescence 635 nm, higher = more signal;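 further: score merges 667 nm emission intensity and signal-to-noise per printed compound spot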
Chain of Albumin (Bos taurus) (P02769 whole entry, looked up): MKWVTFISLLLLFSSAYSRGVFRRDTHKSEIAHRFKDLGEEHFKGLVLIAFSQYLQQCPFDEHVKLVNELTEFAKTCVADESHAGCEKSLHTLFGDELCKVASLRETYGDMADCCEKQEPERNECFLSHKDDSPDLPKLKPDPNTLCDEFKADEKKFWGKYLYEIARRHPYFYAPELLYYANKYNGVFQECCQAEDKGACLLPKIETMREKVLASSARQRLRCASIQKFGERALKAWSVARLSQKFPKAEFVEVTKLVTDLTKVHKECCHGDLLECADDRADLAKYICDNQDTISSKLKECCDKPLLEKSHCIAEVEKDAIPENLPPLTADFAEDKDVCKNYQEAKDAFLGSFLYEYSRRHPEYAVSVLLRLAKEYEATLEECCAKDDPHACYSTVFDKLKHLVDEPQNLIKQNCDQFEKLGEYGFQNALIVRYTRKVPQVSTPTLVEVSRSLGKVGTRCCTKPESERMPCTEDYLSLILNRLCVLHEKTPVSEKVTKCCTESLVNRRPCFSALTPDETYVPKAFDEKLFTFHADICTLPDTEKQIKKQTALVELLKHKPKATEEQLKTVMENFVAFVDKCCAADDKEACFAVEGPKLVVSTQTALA

[11] = small-molecule microarray binders of probe aXIP, primary screen, biochemical, NeuroSMM set, 635/667 nm fluorescence (AID 1119); settings: higher = more signal, called active from +8 up or from −8 down;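 further: probe is the protein aXip251-270 applied at 1 µg/mL to compound-printed slides; binding of probe to printed compounds measured as 667 nm fluorescence plus signal to noise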
[12] = small-molecule binders of probe aNOTCH3, primary screen, biochemical, small-molecule microarray, 635/667 nm fluorescence (AID 1120); settings: higher = more signal;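 further: probe is a biotin-tagged antibody raised against NOTCH3 rather than NOTCH3 protein; score merges spot fluorescence near 667 nm with spot signal to noise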
[13] = small-molecule binders of probe aNOTCH2, primary screen, biochemical, small-molecule microarray, 635/667 nm fluorescence (AID 1121); settings: higher = more signal;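 further: score merges feature fluorescence read at 667 nm with its signal to noise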
[14] = biological target: Carbonic anhydrase 2 (Homo sapiens) (UniProt P00918); test: CAII small-molecule binders, profiling panel, biochemical, small-molecule microarray, Alexa647-labelled CAII (AID 1122); settings: CAII-A647 binding fluorescence, higher = more signal
[15] = COS7 lysate on small-molecule microarray, probe aHis, 635 nm (AID 1123); settings: COS7 cell lysate, fluorescence, higher = more signal;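 further: z-score combines 667nm fluorescence intensity with signal-to-noise per printed compound spot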
[16] = compound binding in COS7 lysate, probe aLAP1, primary screen, cell lysate, small-molecule microarray (AID 1124); settings: probe aLAP1, fluorescence, higher = more signal;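 further: lysate comes from COS7 cells expressing LAP1 and is applied at 0.3 µg/mL; score merges spot fluorescence near 667 nm with signal-to-noise over triplicate slides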
Sam68 (KHDRBS1) = test: Sam68 small-molecule binders, primary screen, biochemical, small-molecule microarray, 635 nm fluorescence (AID 1125); settings: small-molecule microarray binding, higher = more signal;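 further: score merges 667 nm channel intensity with signal to noise over triplicate slides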
[17] = test system: Chordin-like protein 2 (CHRDL2); test: CHRDL2 small-molecule binders, primary screen, biochemical, small-molecule microarray, 635 nm fluorescence (AID 1126); settings: small-molecule microarray binding, fluorescence 635 nm; higher = more signal;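 further: printed compound slides probed with Chrdl2 protein at 4 µg/mL for 1 h at 4 C; score merges 667 nm emission intensity with signal to noise over three replicate slides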
[18] = biological target: Concanavalin-A (Canavalia ensiformis) (UniProt P02866); test: ConA small-molecule binders, primary screen, artefact control for SMM control protein annotation, biochemical, small-molecule microarray, Alexa647 label, 635 nm (AID 1127); settings: ConA-A647 binding fluorescence, higher = more signal;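 further: z combines 667 nm emission intensity with signal-to-noise across three replicate slides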
Chain of Concanavalin-A (Canavalia ensiformis) (P02866 whole entry, looked up): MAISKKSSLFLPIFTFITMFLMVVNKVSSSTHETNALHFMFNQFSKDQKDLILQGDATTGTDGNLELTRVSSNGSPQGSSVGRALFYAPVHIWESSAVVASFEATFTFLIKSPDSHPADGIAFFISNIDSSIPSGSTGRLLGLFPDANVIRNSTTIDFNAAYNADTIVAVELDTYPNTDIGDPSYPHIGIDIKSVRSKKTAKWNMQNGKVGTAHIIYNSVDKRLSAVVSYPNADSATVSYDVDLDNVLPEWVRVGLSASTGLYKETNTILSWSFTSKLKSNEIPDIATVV

| Compound | composite z-score [1] | z-score [2] | composite z-score [3] | composite z-score [4] | composite z-score [5] | composite z-score [6] | composite z-score [7] | composite z-score [8] | composite z-score [9] | composite z-score [10] | composite z-score (Albumin (Bos taurus)) | composite Z-score [11] | composite z-score [12] | composite z-score [13] | composite z-score [14] | composite z-score [15] | composite z-score [16] | composite z-score (Sam68 (KHDRBS1)) | composite z-score [17] | composite z-score [18] |
| --- | --- | --- | --- | --- | --- | --- | --- | --- | --- | --- | --- | --- | --- | --- | --- | --- | --- | --- | --- | --- |
| COc1cc2c(cc1O)C(C)N(Cc1ccc([N+](=O)[O-])o1)CC2 (stereo not given) | 1.28 | -0.616 | 0.0215 | 2.21 | 1.21 | 0.138 | -0.153 | -0.335 | 0.961 | 1.95 | 0.831 | 0.0948 (inactive) | 0.348 | 0.0746 | 0.512 | 0.68 | 1.57 | 1.33 | -0.622 | 1.17 |
| COC(=O)[C@@]1(Cc2ccccc2N=[N+]=[N-])N=C(c2ccc(OCCCO)cc2)O[C@H]1c1ccccc1N=[N+]=[N-] | 0.193 | -3.4 | -0.182 | 0.178 | -0.62 | 0.027 | -0.064 | 1.05 | 0.435 | 0.726 | -0.908 | 0.332 (inactive) | 0.149 | 0.0977 | 0.355 | 1.44 | 0.494 | 0.996 | 0.456 | 0.851 |
| COC(=O)[C@@]1(Cc2ccc(OC)cc2)[C@@H]2C(=CC(=O)[C@H]2CC(=O)C(=O)N(C)C)CN1C(=O)c1ccccc1 | 1.42 | -2.8 | -0.195 | 2.21 | 0.775 | 0.268 | 0.1 | 2.25 | 0.755 | 0.923 | 0.982 | -0.0238 (inactive) | 0.848 | 0.358 | 0.777 | 2.47 | 0.536 | 1.31 | -0.501 | 1.11 |
| NCCCCCNC(=O)[C@@H]1C[C@@H]2C(=O)NCC(=O)N2[C@@H]1c1cccc(OCCO)c1 | 1.2 | -0.878 | 0.79 | 0.885 | 0.433 | -0.0202 | 0.412 | 0.217 | 0.513 | 1.01 | 0.411 | 0.401 (inactive) | 0.154 | -0.0366 | 0.443 | 0.506 | 0.954 | 1.32 | 0.788 | 1.17 |
| COC1OC[C@]2(C)[C@H]3C4=C(CN2C(=O)OC(C)(C)C)[C@H](C)C(CO)C(CO)C4CC[C@@H]13 (stereo not given in full) | 1.22 | -1.3 | -0.134 | 2.62 | 1.39 | -0.0007 | 0.605 | 1.04 | 2.14 | 2.39 | 1.1 | 0.0112 (inactive) | 0.239 | 0.35 | 0.805 | 2.88 | 0.875 | 1.31 | -0.675 | 1.17 |
| C[C@]1(C(=O)NC2CC2)c2ccccc2C(=O)N(Cc2ccccc2)[C@H]1c1ccc(CO)cc1 | -0.614 | -0.582 | -1.25 | -0.875 | -0.629 | -0.148 | -0.352 | 0.113 | -0.0199 | -1.02 | -1.91 | -0.504 (inactive) | -0.337 | -0.105 | 0.168 | -0.163 | 0.11 | -0.958 | -0.771 | -1.21 |
